± gives the standard deviation of the averaged measurements. The full ranking holds about 25,000 sequences; the median of “ln(normalized median fluorescence intensity)” is about 8.6, and the highest 2% start at about 10. The full list was thinned out, with the highest values kept by preference.
Tested on: PfAP2-EXP AP2 domain (GST-tagged)
Experiment: gcPBM binding intensity (ln(normalized median fluorescence intensity)); higher = stronger DNA binding
Procedure, shortened: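 Using an Agilent 4 × 180k array, primer-extended double-stranded 36-bp intergenic genomic probes and negative controls were exposed for 1 h to GST-fused P. falciparum DNA-binding domains expressed in E. coli. Binding was carried out in 1× PBS with 1% milk, 0.2 mg/ml BSA, 0.5% salmon testes DNA and 0.03% Triton X-100, and protein was detected with Alexa488 anti-GST antibody and a 488 nm scan. Binding intensity is the highest Masliner-normalised natural-log median intensity across replicate spots of either probe orientation.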

Sequence	gcPBM binding intensity (ln)
TATATATATATATATACACACATACAGATATATATT [CACACA_site4629]	10.2 ± 0.36
TATTGCCCTTGACACACACACATATAAATAAATATA [CACACA_site7220]	8.63 ± 0.37
TACACCCACCCACATACACACACATACACATATATA [CACACA_site8503]	9.33 ± 0.71
TTATGGTTATACATATGTACATATATATATATATAT [XGTACX_site1494]	10.3 ± 0.2
TATATACATATATATACACACATATATATATTTTAT [CACACA_site3788]	8.26 ± 0.4
TATTATTTTTTTATTCTATTAAAAAGAAAAAAATGA [CACACA_negctrl_site407]	7.95 ± 0.47
GGTATACTCAAGTATACACACATATATATATATATA [CACACA_site5746]	10.2 ± 0.45
CTAAACCTTTTGAGCACACATATATATATATATATA [CACACA_site1782]	10.4 ± 0.16
ATTCTACACAGACATACACACATATATATATATATA [CACACA_site5826]	10.2 ± 0.4
TACATAAACTTTATAACACACACTTATATATATATA [CACACA_site1106]	9.86 ± 0.18
TAAAATTAATTTCTGTTGCACTTATTATTAATTAAC	8.84 ± 0.4
ATATATATATATATATGTACTTATTTATATATTTAT [XGTACX_site7811]	10.1 ± 0.25
TTTTTTTTTTTGTTCACACATATATATATATATATA [CACACA_site5376]	10.2 ± 0.37
TAATTTTTTTTTTTTTTTTTTTTTTTTTTTTTCCTT [CACACA_negctrl_site1095]	7.8 ± 0.61
ATAATAATTTAATACATACACACGTATATCTTTTTT [CACACA_site2041]	8.45 ± 0.4
CTTTAAACCCTGAACACACACAAATACACCCAAAAA [CACACA_site4297]	8.81 ± 0.42
TAATATACATATATATGTACATATATATATATATAT [XGTACX_site2684]	9.93 ± 0.35
ATATAAATATAAATATATATGTATAAATATAAATAT [CACACA_negctrl_site247]	8.25 ± 0.47
CACAATACTTTCATCACACATATATATATATATATA [CACACA_site4677]	10.1 ± 0.28
ATATATATATATATATGTACATATATATACATATAT [XGTACX_site6987]	10.1 ± 0.43
ATAAGAAGGAACATAAATATATCATAAAAAAAAAAA [GTGCAC_negctrl_site169]	8.56 ± 0.35
CATTTCTATATAAGCACACACGTGGAATTTTTTTTT [CACACA_site5537]	8.7 ± 0.26

Sequence	gcPBM binding intensity (ln)
GTTGCAATTAACACTAGTACATATAAGTAGTTTATT [XGTACX_site2063]	8.72 ± 0.18
AAAAAAAAAATATGTACACACATATAAAATACATAA [CACACA_site6869]	8.56 ± 0.3
TACACAAGGGGAAAAATATATATATATATATATATA [TGCATGCA_negctrl_site217]	10.2 ± 0.57
TTCTAACTTTTAAACACACAAATATAAATAAGTATA [CACACA_site7473]	8.29 ± 0.62
TTAACATATTTGTTAGTGCATTTTGATATTACACAT [GTGCAC_site9978]	8.6 ± 0.33
TTTTAAACAGGACACACACACATATAGATTTATATA [CACACA_site6560]	8.69 ± 0.4
TATATATATATATATAGTACATATTTATATATGAAA [XGTACX_site8488]	10.1 ± 0.36
ATATAAATATAAACATGTACATATATATATATATAT [XGTACX_site2824]	10.3 ± 0.79
ATATCCTACTTCTAGTGTACATATATGGACTGATGA [XGTACX_site3683]	8.87 ± 0.35
ATATATTTATTTATATGTACATATTATATATTATAG [XGTACX_site3371]	8.55 ± 0.35
TTACGATTATACAAAAGTACATGTATTACACAATAT [XGTACX_site5138]	8.6 ± 0.33
TTTTTTTTTTTTTTTGCACACAGGGTGTAGGACAAG [CACACA_site2842]	8.6
TACTTTCAAAAGATCACACATATATATATATATATA [CACACA_site5630]	10.39 ± 0.085
TAAAAATTACTATATGAACACACATGATTAGATATA [CACACA_site9012]	8.43 ± 0.49
GAAAAAAAAAAAAAAAAACACACGGTACATTCAAAG [CACACA_site303]	8.5 ± 0.58
TGTATTTTTAACATATGTACGAATAGCACGTGTTAT [XGTACX_site3640]	8.89 ± 0.44
AATTTTTAGTATATAACATAAAATAAAATAAAATAA [GTGCAC_negctrl_site696]	8.47 ± 0.38
ATATTTTGTTATGAAACACACACATATATATATATA [CACACA_site9216]	10.1 ± 0.16
AATTAAATTATAAGCACACACATATATATATATATA [CACACA_site3351]	10.2 ± 0.32
TATATATTAGAAGATAGTACATATATATTTATTAAT [XGTACX_site1011]	8.53 ± 0.24
TGTATAAATATAATCACACATATATATATATATATA [CACACA_site4365]	10.3 ± 0.73
AAAAAATAAATAAACATAAATAAATAAATAAATATA [XGTACX_negctrl_site340]	8.49 ± 0.33

From the supplement of paper PMC11417369
